# PubChem BioAssay (NCATS)
# “And” between values parts separate entries of the source, which are not always exact repeats. Equal values may be shown once. Records with an inconclusive call do not appear. A call without a number means that no potency is given here. The source made the active and inactive calls. Unless noted, calls come from the whole dose curve; as a rule, active = well fitted curve in the direction sought with a large enough effect; inconclusive = small, poorly fitted or top-dose-only effect, or another doubt; inactive = no such curve, though single readings can be large; an effect the other way counts as inactive or inconclusive.
# Target: Cytochrome P450 2C9 (Homo sapiens) (UniProt P11712)
# Experiment: Cytochrome P450 family 2 subfamily C member 9 (CYP2C9) small molecule antagonists: luciferase biochemical (cell-free) qHTS assay (AID 1645842; active = well fitted curve in the direction sought with a large enough effect in the repeat runs; an effect the other way counts as inactive or inconclusive; note: nearly all actives have a fitted effect of over 55% in size; note: potency is the fitted concentration of half-maximal effect)
# Conditions: P450-Glo CYP2C9 enzyme assay, luciferin luminescence; series mostly up to 57.4 µM
# In short: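 P450-Glo CYP2C9 system: proluciferin substrate with enzyme in mix containing 0.4% BSA, 10 min at room temperature, then NADPH regeneration solution added and incubated 1 h at 37C. Detection reagent stopped reaction; luminescence read after 20 min as RLU.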
# Cytochrome P450 2C9 (Homo sapiens), sequence (P11712 whole entry, looked up): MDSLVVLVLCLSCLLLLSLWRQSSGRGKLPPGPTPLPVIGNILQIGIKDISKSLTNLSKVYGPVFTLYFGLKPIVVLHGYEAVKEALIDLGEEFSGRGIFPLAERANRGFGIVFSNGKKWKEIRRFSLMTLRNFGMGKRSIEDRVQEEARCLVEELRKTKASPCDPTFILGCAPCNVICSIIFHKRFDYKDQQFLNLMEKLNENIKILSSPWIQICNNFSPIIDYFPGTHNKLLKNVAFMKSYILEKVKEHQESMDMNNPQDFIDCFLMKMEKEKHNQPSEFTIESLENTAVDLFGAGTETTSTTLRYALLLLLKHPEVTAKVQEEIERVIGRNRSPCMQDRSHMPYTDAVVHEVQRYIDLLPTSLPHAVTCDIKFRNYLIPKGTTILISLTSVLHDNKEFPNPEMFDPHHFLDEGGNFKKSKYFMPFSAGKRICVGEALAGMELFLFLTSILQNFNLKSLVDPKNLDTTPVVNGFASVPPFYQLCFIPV
row,SMILES,Potency
1,CCN(CC)CCNC(=O)c1ccc(N)cc1,inactive
2,O=C(O)Cc1cccc2ccccc12,inactive
3,N#C[C@H]1C[C@H]2C[C@@H]2N1C(=O)[C@@H](N)C12CC3CC(CC(O)(C3)C1)C2,inactive
4,c1ccc2c(-c3cnn4cc(-c5ccc(N6CCNCC6)cc5)cnc34)ccnc2c1,inactive
5,OC[C@@H](O)[C@H](O)[C@H](O)[C@@H](O)CO,inactive
6,COc1cc2c(cc1OC)CN(CCc1ccc(NC(=O)c3cc(OC)c(OC)cc3NC(=O)c3cnc4ccccc4c3)cc1)CC2,inactive
7,CC(=O)O[C@]1(C(C)=O)CC[C@H]2[C@@H]3C=C(Cl)C4=CC(=O)[C@@H]5C[C@@H]5[C@]4(C)[C@H]3CC[C@@]21C,9.77 µM (active)
8,CCc1ccc(OCc2ccccc2C(=O)Nc2ccc3nc(C)cc(N)c3c2)cc1,26.8 µM (active)
9,CCOC(=O)C1=C(N)Oc2ccc(Br)cc2C1C(C#N)C(=O)OCC (stereo not given),6.01 µM (active) and 12 µM (active) and 10.7 µM (active)
10,CN(C[C@@H]1COCCO1)S(=O)(=O)Nc1ccc2ccc3ncc(-c4cnn(C)c4)cc3c(=O)c2c1,0.477 µM (active)

# Target: Papain (Carica papaya) (UniProt P00784)
# Experiment: Primary qHTS assay for inhibitors of the protease papain (AID 1645873);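 note: papain turnover of Z-FR-AMC read as the AMC fluorescence gain over 10 min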
# Conditions: papain Z-FR-AMC cleavage, AMC fluorescence; series mostly up to 49.8 µM
# Papain (Carica papaya), sequence (P00784 whole entry, looked up): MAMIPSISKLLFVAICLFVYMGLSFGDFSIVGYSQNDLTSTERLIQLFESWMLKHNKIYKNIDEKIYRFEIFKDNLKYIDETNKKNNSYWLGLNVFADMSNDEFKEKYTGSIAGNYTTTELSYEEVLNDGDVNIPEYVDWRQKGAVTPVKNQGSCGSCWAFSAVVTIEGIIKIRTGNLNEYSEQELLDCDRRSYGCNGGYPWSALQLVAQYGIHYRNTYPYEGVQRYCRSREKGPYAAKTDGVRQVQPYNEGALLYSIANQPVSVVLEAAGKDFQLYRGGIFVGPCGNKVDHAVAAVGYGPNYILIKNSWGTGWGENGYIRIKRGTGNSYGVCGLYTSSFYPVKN
row,SMILES,outcome
1,COC(=O)[C@@H]1[C@H]2C[C@H]3c4[nH]c5ccccc5c4CCN3C[C@@H]2CC[C@@H]1O,inactive
2,Clc1ccc(C(c2ccc(Cl)cc2)n2cc[n+](CC(OCc3ccc(Cl)cc3Cl)c3ccc(Cl)cc3Cl)c2)cc1 (stereo not given),inactive
3,CC(C)NCC(O)COc1cccc2[nH]ccc12 (stereo not given),inactive
4,CCN1CCC[C@H]1CNC(=O)c1cc(S(N)(=O)=O)ccc1OC,inactive
5,CC(C)(C)c1ccc(C(O)CCCN2CCC(C(O)(c3ccccc3)c3ccccc3)CC2)cc1 (stereo not given),inactive
6,COc1ccc(Cc2nccc3cc(OC)c(OC)cc23)cc1OC,inactive
7,C[N+](C)(C)CCCCCC[N+](C)(C)C,inactive
8,Clc1ccc(Cn2c(CN3CCCC3)nc3ccccc32)cc1,inactive
9,CCCCC1C(=O)N(c2ccccc2)N(c2ccccc2)C1=O,inactive
10,CC(C)OC(=O)C(C)(C)Oc1ccc(C(=O)c2ccc(Cl)cc2)cc1,inactive
11,CC(=O)c1ccc(S(=O)(=O)NC(=O)NC2CCCCC2)cc1,inactive
12,CN(C)CCC(c1ccccc1)c1ccccn1 (stereo not given),inactive
13,CCn1cc(C(=O)O)c(=O)c2ccc(C)nc21,inactive
14,CC(=O)CCCCn1c(=O)c2c(ncn2C)n(C)c1=O,inactive
15,O=C1NC(=O)C(c2ccccc2)(c2ccccc2)N1,inactive
16,CC1(C)CCC2=C(O1)c1ccccc1C(=O)C2=O,inactive
17,CC/C(=C(\c1ccccc1)c1ccc(OCCN(C)C)cc1)c1ccccc1,inactive
18,CCCNC(=O)NS(=O)(=O)c1ccc(Cl)cc1,inactive
19,COc1cccc(-c2cc(=O)c3ccccc3o2)c1N,inactive

# Target: N-terminal Xaa-Pro-Lys N-methyltransferase 1 (Homo sapiens) (UniProt Q9BV86)
# Experiment: Confirmatory qHTS for Inhibitors of N-terminal methyltransferase 1 (NTMT1): MTaseGlo Assay (AID 1645874); note: nearly all actives have a fitted effect of over 65% in size; note: potency is the fitted concentration of half-maximal effect
# Conditions: NTMT1 enzyme, MTase-Glo SAH luminescence; series mostly up to 100 µM
# In short: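 MTase-Glo luminescence measured SAH formed by 125 nM NTMT1 from 100 uM SAM and 1 uM SPKRIA peptide over 30 min at room temperature, following 15 min compound preincubation. Percent inhibition against no-enzyme and DMSO controls gave 4-parameter Hill fits.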
# N-terminal Xaa-Pro-Lys N-methyltransferase 1 (Homo sapiens), sequence (Q9BV86 whole entry, looked up): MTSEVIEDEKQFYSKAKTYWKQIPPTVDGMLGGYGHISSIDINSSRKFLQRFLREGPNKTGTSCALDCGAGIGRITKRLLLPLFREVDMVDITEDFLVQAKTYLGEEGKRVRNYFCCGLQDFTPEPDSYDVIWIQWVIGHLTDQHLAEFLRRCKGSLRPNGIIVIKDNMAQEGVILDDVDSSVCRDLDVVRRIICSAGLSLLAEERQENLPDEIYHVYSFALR
row,SMILES,Potency
1,Cc1cccc(Nc2nc(-c3ccncc3)cs2)c1,2.82 µM (active)
2,COc1cc(Nc2ncc(F)c(Nc3ccc4c(n3)NC(=O)C(C)(C)O4)n2)cc(OC)c1OC,inactive
3,O=C(Nc1ccccc1-c1cn2c(CN3CCNCC3)csc2n1)c1cnc2ccccc2n1,33.9 µM (active)

# Tested on: not listed separately
# Experiment: Primary qHTS for inhibitors of nuclear receptor binding SET domain protein 2 (NSD2) in an isogenic RCH-ACV NSD2 p.E1099K mutant (9B) (AID 1645876); note: nearly all actives have a fitted effect of over 70% in size; note: potency is the fitted concentration of half-maximal effect
# Conditions: RCH-ACV (leukaemia line) NSD2 E1099K (9B) viability, CellTiter-Glo, 72 h; series mostly up to 44.9 µM
row,SMILES,Potency
1,COC(=O)[C@@H]1[C@H]2C[C@H]3c4[nH]c5ccccc5c4CCN3C[C@@H]2CC[C@@H]1O,inactive
2,Clc1ccc(C(c2ccc(Cl)cc2)n2cc[n+](CC(OCc3ccc(Cl)cc3Cl)c3ccc(Cl)cc3Cl)c2)cc1 (stereo not given),5.25 µM (active)
3,CC(C)NCC(O)COc1cccc2[nH]ccc12 (stereo not given),inactive
4,CCN(CC)CCNC(=O)c1ccc(N)cc1,inactive
5,CCN1CCC[C@H]1CNC(=O)c1cc(S(N)(=O)=O)ccc1OC,inactive
6,O=C(O)Cc1cccc2ccccc12,inactive
7,C[N+](C)(C)CCCCCC[N+](C)(C)C,inactive
8,Cc1cccc(Nc2nc(-c3ccncc3)cs2)c1,10.3 µM (active) and 11.8 µM (active)
9,CCCCC1C(=O)N(c2ccccc2)N(c2ccccc2)C1=O,inactive
10,CC(C)OC(=O)C(C)(C)Oc1ccc(C(=O)c2ccc(Cl)cc2)cc1,inactive
11,CC(=O)c1ccc(S(=O)(=O)NC(=O)NC2CCCCC2)cc1,inactive
12,CN(C)CCC(c1ccccc1)c1ccccn1 (stereo not given),inactive
13,CC(=O)CCCCn1c(=O)c2c(ncn2C)n(C)c1=O,inactive
14,c1ccc2c(-c3cnn4cc(-c5ccc(N6CCNCC6)cc5)cnc34)ccnc2c1,2.63 µM (active)
15,OC[C@@H](O)[C@H](O)[C@H](O)[C@@H](O)CO,inactive
16,O=C1NC(=O)C(c2ccccc2)(c2ccccc2)N1,inactive
17,CC1(C)CCC2=C(O1)c1ccccc1C(=O)C2=O,13.2 µM (active)
18,CC/C(=C(\c1ccccc1)c1ccc(OCCN(C)C)cc1)c1ccccc1,inactive
19,COc1cc2c(cc1OC)CN(CCc1ccc(NC(=O)c3cc(OC)c(OC)cc3NC(=O)c3cnc4ccccc4c3)cc1)CC2,inactive
20,COc1cc(Nc2ncc(F)c(Nc3ccc4c(n3)NC(=O)C(C)(C)O4)n2)cc(OC)c1OC,817 nM (active) and 4.61 µM (active)
21,COc1cc(NC(=O)c2ccc(-c3ccc(Cl)cc3)o2)cc(OC)c1,inactive
22,CCCNC(=O)NS(=O)(=O)c1ccc(Cl)cc1,inactive
23,CCc1ccc(OCc2ccccc2C(=O)Nc2ccc3nc(C)cc(N)c3c2)cc1,2.63 µM (active)
24,COc1cccc(-c2cc(=O)c3ccccc3o2)c1N,inactive
25,CCOC(=O)C1=C(N)Oc2ccc(Br)cc2C1C(C#N)C(=O)OCC (stereo not given),inactive
26,CN(C[C@@H]1COCCO1)S(=O)(=O)Nc1ccc2ccc3ncc(-c4cnn(C)c4)cc3c(=O)c2c1,5.15 µM (active)
27,Cc1ccn(-c2ccc(-c3ncco3)cc2)c(=O)c1-c1ccc2nc(N)ncc2c1,5.9 µM (active)
28,O=C(Nc1ccccc1-c1cn2c(CN3CCNCC3)csc2n1)c1cnc2ccccc2n1,20.5 µM (active) and 7.42 µM (active)
